Hit rate of the full screen: of about 360,000 compounds, about 2,400 (0.67%) were called active. The sample as a whole holds a higher share of actives than the screen did. Values without a mark were called inactive. No stated cut-off is given here; in the data, active means enhancement above about 30%; inactive means the rest.
What follows are compounds tested against Thyrotropin-releasing hormone receptor (Homo sapiens) (UniProt P34981) (assay: qHTS for Small Molecule Agonists and Allosteric Enhancers of Human TRH Receptor: Primary Screen for Enhancers). Conditions: TRHR cells, fluo-8 calcium fluorescence, EC20 TRH enhancement; at 2 µM; active compounds read high.
Sequence of Thyrotropin-releasing hormone receptor (Homo sapiens) (P34981 whole entry, looked up): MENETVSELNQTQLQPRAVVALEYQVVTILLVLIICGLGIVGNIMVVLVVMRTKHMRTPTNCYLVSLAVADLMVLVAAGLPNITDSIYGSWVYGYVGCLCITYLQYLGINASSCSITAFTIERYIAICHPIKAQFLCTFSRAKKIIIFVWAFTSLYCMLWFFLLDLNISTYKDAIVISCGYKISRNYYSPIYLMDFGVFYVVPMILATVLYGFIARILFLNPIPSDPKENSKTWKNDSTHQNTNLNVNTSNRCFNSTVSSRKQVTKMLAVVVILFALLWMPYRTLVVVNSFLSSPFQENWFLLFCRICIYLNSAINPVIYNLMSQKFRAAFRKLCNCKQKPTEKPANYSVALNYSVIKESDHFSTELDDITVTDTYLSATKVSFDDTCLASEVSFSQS
Summary of the method: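 TRHR-expressing cells loaded with fluo-8 calcium dye were read kinetically (ex 480/em 530) during compound addition, then stimulated with an EC20 of TRH (10 nM final). Enhancement of the Gq-mediated intracellular calcium response was scored.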
Further: 0% is about no effect.

Q: For `CCn1nnnc1SCC(=O)c1ccc(C)cc1C`, which enhancement is on record?
A: 7.37%

Q: `O=C(Nc1ccccc1)c1cccnc1Nc1ccccc1` was tested. Which enhancement did it give?
A: 47.9% (active)

Q: Which enhancement does the source give for `CCOc1ccc(C2C(C(=O)Nc3ccc(Cl)cc3)=C(C)Nc3nc(C(F)(F)F)nn32)cc1` (stereo not given) here?
A: 10.8%

Q: Which enhancement does the source give for `CCCn1c2ccccc2c2cnn(CC(=O)NCCCOC(C)C)c(=O)c21` here?
A: 10.8%

Q: How did the enhancement turn out when `c1cnc(N2CCN(c3ccc4ccccc4n3)CC2)nc1` was run?
A: 45.5% (active)

Q: For `CCc1ccc(NC(=O)CSc2nc3c([nH]c4ccccc43)c(=O)n2-c2cccc(OC)c2)cc1`, which enhancement is on record?
A: 2.51%

Q: `COc1ccc(CCNC(=O)CCCn2c(=O)c3ccccc3n(Cc3ccc(F)cc3Cl)c2=O)cc1OC` was tested. Which enhancement did it give?
A: 4.63%

Q: With `Cc1cc(-c2ccc(C)c(S(=O)(=O)N3c4ccccc4CC3C)c2)on1` (stereo not given) as the compound, how does the enhancement read?
A: 0.217%

Q: With `C/C(=C\c1ccco1)CN1CCC(N2CCC(C(=O)N3CCOCC3)CC2)CC1` as the compound, how does the enhancement read?
A: 46.7% (active)

Q: `CCOc1ccc(N(CC)C(=O)c2cc3c(=O)oc4ccccc4c3s2)cc1` was tested. Which enhancement did it give?
A: -1.26%

Q: For `Cc1cccc(NC(=O)c2nnn(CC(=O)Nc3ccc(C(C)C)cc3)c2N)c1C`, which enhancement is on record?
A: 16.4%

Q: Which enhancement does the source give for `COCC(C)NS(=O)(=O)c1ccc(N2CCCCS2(=O)=O)cc1` (stereo not given) here?
A: 6.76%

Q: Which enhancement does the source give for `COc1ccc(-c2cc(C(=O)Nc3sc4c(c3C(N)=O)CCCC4)no2)cc1` here?
A: 10.2%

Q: Which enhancement does the source give for `CCc1nc2c(cnn2-c2ccc(C)cc2)c(=O)n1-c1ccc(C)cc1` here?
A: -4.12%

Q: Which enhancement does the source give for `CCOc1ccc(NC(=O)COc2ccc(C(=O)N3CCC(C(N)=O)CC3)cc2OC)cc1` here?
A: 1.2%

Q: `CC(=O)c1cccc(NC(=O)CSc2nc3c(c(=O)[nH]2)CCC3)c1` was tested. Which enhancement did it give?
A: -3.58%

Q: How did the enhancement turn out when `O=C(Nc1nnc(C2CC(=O)N(c3ccc(Cl)cc3)C2)s1)c1ccco1` (stereo not given) was run?
A: -3.65%

Q: With `COc1ccc(-c2csc(-c3c(N)c(C(=O)c4ccc(OC)c(OC)c4)n4ccccc34)n2)cc1` as the compound, how does the enhancement read?
A: 0.214%

Q: With `CC(C)C[C@H](NC(=O)NCCc1ccc(Cl)cc1)C(=O)O` as the compound, how does the enhancement read?
A: -5.99%

Q: How did the enhancement turn out when `Cc1ccc(Cn2c(CCCNC(=O)C3CCCCC3)nc3ccccc32)cc1` was run?
A: -17%

Q: Which enhancement does the source give for `O=C(CN1CCOCC1)Nc1ccccc1` here?
A: 2.28%

Q: For `CCOC(OCC)c1ccc(/C=C\c2nccc(N)n2)cc1`, which enhancement is on record?
A: 30% (active)

Q: For `COc1cccc(-n2ccn(CC(=O)NCc3ccc(C)cc3)c(=O)c2=O)c1`, which enhancement is on record?
A: 6.62%

Q: How did the enhancement turn out when `O=C(Cn1cnc2ccccc2c1=O)NCC1COc2ccccc2O1` (stereo not given) was run?
A: 38.9% (active)

Q: Which enhancement does the source give for `COc1ccc(CCNC(=O)c2cnc3sc(N4CCCCCC4)nn3c2=O)cc1OC` here?
A: 7.34%

Q: For `COc1ccc(CCn2ccc(O)c(Cc3ccc(Cl)cc3Cl)c2=O)cc1OC`, which enhancement is on record?
A: 54.5% (active)

Q: With `Cc1csc2nc(COc3ccc(NC(=O)COc4ccccc4)cc3)cc(=O)n12` as the compound, how does the enhancement read?
A: -0.546%

Q: Which enhancement does the source give for `CCCOc1ccc(Cc2c(O)nc(SC)[nH]c2=O)cc1C` here?
A: 40.1% (active)

Q: `COc1ccc(C2(C)ON(c3ccccc3C(F)(F)F)C2=O)cc1` (stereo not given) was tested. Which enhancement did it give?
A: 35% (active)

Q: `Cc1ccc(C2CCN(C(=O)c3cnn(-c4ccccc4Cl)c3C3CCN(C(=O)OC(C)(C)C)CC3)C2)cc1` (stereo not given) was tested. Which enhancement did it give?
A: 3.84%

Q: `CCOc1ncccc1C(=O)OCC(=O)NC1CC1` was tested. Which enhancement did it give?
A: 6.62%

Q: With `COc1ccc(NC(=O)C2CCN(c3ccc(Sc4ccc(C)cc4)nn3)CC2)c(OC)c1` as the compound, how does the enhancement read?
A: 7.96%

Q: `CCOC(=O)C1=C(O)/C(=C/c2ccc(OCC(=O)Nc3ccc(C)cc3)cc2)N=C1C` was tested. Which enhancement did it give?
A: -0.756%

Q: How did the enhancement turn out when `COc1ccccc1C(=O)Nc1c(C(=O)Nc2ccc(C)cc2)oc2ccccc12` was run?
A: 1.48%

Q: Which enhancement does the source give for `CCCNC(=O)c1ccc(N2CCC3(CC2)CC(c2ccc(Cl)cc2)=NO3)c([N+](=O)[O-])c1` here?
A: 0.894%

Q: With `CCCNc1ncnc2c1c(-c1ccccc1)cn2-c1ccc(OCC)cc1` as the compound, how does the enhancement read?
A: -5.52%

Q: `CCc1ccc(Sc2cc(C(=O)NCCCOC(C)C)c3ccccc3n2)cc1` was tested. Which enhancement did it give?
A: -9.07%

Q: Which enhancement does the source give for `Cc1c(C(=O)N(C)C)sc2c1c(=O)n(-c1ccc(F)cc1)c(=O)n2CC(=O)N(C)c1ccccc1` here?
A: -2.28%

Q: Which enhancement does the source give for `Cc1cc(C)cc(NC(=O)CCCc2nc(-c3ccccc3Cl)no2)c1` here?
A: -21.4%

Q: With `CCCCn1c(=N)c(S(=O)(=O)c2ccccc2)cc2c(=O)n3cccc(C)c3nc21` as the compound, how does the enhancement read?
A: 1.28%

Q: For `CCOc1ccc(C(=O)c2cn(Cc3ccc(F)cc3)c3ccc(F)cc3c2=O)cc1`, which enhancement is on record?
A: -6.47%

Q: For `OCC1(CCc2ccccc2)CCN(Cc2ccc3nsnc3c2)CC1`, which enhancement is on record?
A: -4.46%

Q: With `Cc1cccn2c(=O)c3cc(C(=O)NC4CCCCC4)sc3nc12` as the compound, how does the enhancement read?
A: 44.3% (active)

Q: Which enhancement does the source give for `CCc1nn(CC(=O)N2CCN(c3ccc(Cl)cc3)CC2)c(=O)c2cc3occc3n12` here?
A: 3.41%

Q: For `O=C(Nc1ccccc1N1CCOCC1)c1ccncc1`, which enhancement is on record?
A: 6.76%

— PubChem BioAssay AID493056 (National Center for Advancing Translational Sciences (NCATS), 2011)
